Pol eta inh-1 – DNA polymerase eta (human) inhibition; Q9Y253; recombinant Pol eta, fluorescent DNA replication assay; Potency, µM (series often up to 114 µM), for the others: at the top dose activity change, negative = inhibition, usual class: inhibitors; 390,000 tested, 1.2% active; further: potency means the concentration at half of the fitted maximal effect; on the % scale 0 is the no-effect control and ±100 the full control effect
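Pol eta (10 nM) was preincubated with compounds for 15 min at room temperature, after which fluorescent replication substrate (50 nM final) was added to start the reaction. Fluorescence was read kinetically at 0 and 10 min.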
APE1 inh – inhibitors of human APE1 endonuclease. P27695. recombinant APE1, TAMRA/BHQ-2 abasic DNA cleavage fluorescence. Potency, µM (series often up to 65.8 µM), for the others: at the top dose activity change, negative = inhibition, most hits filed as inhibitors. 350,000 tested, 0.35% active. AID 2517;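 further: potency means the concentration at half of the fitted maximal effect; plate controls were vehicle for no effect and reference inhibitor for full effect; nearly all actives have a fitted effect of over 55% in size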
Target sequence (P27695 whole entry, looked up): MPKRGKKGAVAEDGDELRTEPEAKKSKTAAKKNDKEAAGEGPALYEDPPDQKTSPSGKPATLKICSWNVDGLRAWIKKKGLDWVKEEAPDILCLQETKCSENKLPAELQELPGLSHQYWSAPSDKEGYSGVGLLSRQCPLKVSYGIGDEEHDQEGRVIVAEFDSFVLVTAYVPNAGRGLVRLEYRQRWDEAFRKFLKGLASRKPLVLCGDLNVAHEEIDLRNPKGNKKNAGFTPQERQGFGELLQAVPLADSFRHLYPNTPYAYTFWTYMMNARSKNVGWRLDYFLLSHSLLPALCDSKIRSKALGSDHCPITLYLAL
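Measures dequenching upon AP-site incision of a 5'-TAMRA/3'-BHQ-2 THF-containing duplex, 50 nM; human APE1 0.75 nM after 15 min room-temperature exposure to compound; kinetic three-point read at one-minute spacing.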
Pol beta inh-1 – DNA polymerase beta (human) inhibition; Pol beta primer extension/strand displacement, fluorescence kinetic; Potency, µM (titrated, usually from 114 µM), for inactives: at the top dose activity change, negative = inhibition, usual class: inhibitors; 340,000 tested, 1.3% active; further: potency means the concentration at half of the fitted maximal effect; on the % scale 0 is the no-effect control and ±100 the full control effect
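Pol beta (10 nM) and compounds were preincubated 15 min at room temperature, then 50 nM substrate (final) started primer extension/strand displacement. Reads were taken at 0 and 10 min; concentration-response data were fitted to a four-parameter Hill equation.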
Pol kappa inh-1 – inhibitors of human DNA polymerase kappa; purified Pol kappa, fluorescent DNA synthesis assay, 10 min; 400,000 tested, 0.53% active; Q9UBT6; Potency, µM (top dose mostly 107 µM), for the others: at the highest dose activity, negative = inhibition, hits mostly inhibitors; further: potency means the concentration at half of the fitted maximal effect; on the % scale 0 is the no-effect control and ±100 the full control effect
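First, compounds were pin-transferred onto 10 nM Pol kappa. After 15 min at room temperature, substrate was added to 50 nM final. Fluorescence was then measured kinetically at 0 and 10 min.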
GLS inhibitor – inhibitors of human glutaminase (GLS). GLS enzymatic activity, qHTS titration. Potency, µM (top dose mostly 45.5 µM), for the others: at the top dose activity change, negative = inhibition, hits mostly inhibitors. 410,000 tested, 0.21% active. AID 624170; further: potency means the concentration at half of the fitted maximal effect; on the % scale 0 is the no-effect control and ±100 the full control effect
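Glutamate formation by hKGA was monitored fluorometrically using coupled glutamate oxidase, HRP and Amplex Red. Substrate was added as 1 mM L-glutamine solution; incubation was 30 min at RT after an initial read.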
POLI inh – blocks human DNA polymerase iota activity; Pol iota fluorescent replication assay, 10 min; Potency, µM (series often up to 115 µM), for the others: at the top dose activity, negative = inhibition, most hits filed as inhibitors; 390,000 tested, 1% active; further: potency means the concentration at half of the fitted maximal effect
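Pol iota at 10 nM preincubated 15 min with compounds at room temperature; reaction started with fluorescent substrate, 50 nM final. Fluorescence read kinetically at 0 and 10 min; buffer-only wells as negative control.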
Pol beta inh-2 – Human Pol beta inhibitor hit validation; shares compounds with Pol beta inh-1; Pol beta primer extension/strand displacement, fluorescence kinetic; Potency, µM, most hits filed as inhibitors; 250 tested, 87% active; calls by dose curve; further: potency means the concentration at half of the fitted maximal effect
Klenow inh – Klenow polymerase inhibition, pol beta selectivity check. shares compounds with Pol beta inh-1. Klenow exo- polymerase counter-screen, fluorescent DNA substrate. activity change, negative = inhibition, % at 57.1 µM. 250 tested, under 10 active
HIV RT inh – HIV-1 RT inhibition, pol beta selectivity check; shares compounds with Pol beta inh-1; HIV-1 RT polymerase activity, counter-screen; activity % (negative = inhibition, positive = activation), % at 57.1 µM; 250 tested, under 10 active; AID 540301
POLB valid – validation of human DNA polymerase beta inhibitors; radiolabeled primer extension gel assay, phosphorimager; inhibition, % at 10 µM; 110 tested, 91% active; shares compounds with Pol beta inh-1;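 active means inhibition at 10 µM of 30% or more; inconclusive means no clear call, values can overlap the other calls; inactive means inhibition at 10 µM under 30%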
TbPGK inh – TbPGK inhibition, hit validation. shares compounds with Pol kappa inh-1. TbPGK coupled GAPDH assay, Kinase-Glo luminescence. Potency, µM (top dose mostly 57.5 µM), for inactives: at the highest dose activity change, negative = inhibition, hits mostly inhibitors. 500 tested, 79% active. AID 686980; further: potency means the concentration at half of the fitted maximal effect; on the % scale 0 is the no-effect control and ±100 the full control effect; nearly all actives have a fitted effect of over 65% in size
Target sequence (P07378 whole entry, looked up): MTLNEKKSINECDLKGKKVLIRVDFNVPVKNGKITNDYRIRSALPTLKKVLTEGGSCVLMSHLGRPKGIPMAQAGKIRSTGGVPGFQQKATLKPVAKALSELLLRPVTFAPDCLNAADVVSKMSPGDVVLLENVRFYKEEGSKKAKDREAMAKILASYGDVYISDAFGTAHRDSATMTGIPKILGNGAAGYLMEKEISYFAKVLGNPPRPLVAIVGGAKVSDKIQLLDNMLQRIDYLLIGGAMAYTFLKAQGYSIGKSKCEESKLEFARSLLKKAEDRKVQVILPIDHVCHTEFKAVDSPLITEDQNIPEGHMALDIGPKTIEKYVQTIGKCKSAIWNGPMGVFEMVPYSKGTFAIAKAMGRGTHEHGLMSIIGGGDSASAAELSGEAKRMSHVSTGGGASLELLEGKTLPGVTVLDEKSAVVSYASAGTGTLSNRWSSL
Pol iota confirm – Human Pol iota inhibitor confirmatory assay | shares compounds with Pol kappa inh-1 | Pol iota primer extension, TAMRA/BHQ fluorescence | Potency, µM, hits mostly inhibitors | 1,500 tested, 77% active; further: potency means the concentration at half of the fitted maximal effect
Pol kappa inh-2 – confirmation of human DNA polymerase kappa inhibitors; shares compounds with Pol eta inh-1; purified Pol-kappa, fluorescent strand-displacement substrate; Potency, µM, actives largely listed as inhibitors; 920 tested, 76% active; AID 720501; further: potency means the concentration at half of the fitted maximal effect
Pol eta inh-2 – confirmation of human DNA polymerase eta inhibitors. Potency, µM, actives largely listed as inhibitors. 2,600 tested, 64% active. AID 720502. Pol eta primer extension, TAMRA/BHQ fluorescence, 10 min. shares compounds with Pol eta inh-1; further: potency means the concentration at half of the fitted maximal effect
Numbers without * were called inactive; u = inconclusive; x = no result shown; [ ] = remark or other dose. Hits are enriched below; roughly 2.4% of the tested compounds scored in any of these assays. Unless noted, the call rests on the fitted dose curve; in most records, active means well fitted curve in the direction sought with a large enough effect; inconclusive means small, poorly fitted or top-dose-only effect, or another doubt; inactive means no such curve, though single readings can be large; an effect the other way counts as inactive or inconclusive.

SMILES	Pol eta inh-1	APE1 inh	Pol beta inh-1	Pol kappa inh-1	GLS inhibitor	POLI inh	Pol beta inh-2	Klenow inh	HIV RT inh	Pol iota confirm	Pol eta inh-2	others
O=C(Nc1ccc(S(=O)(=O)Nc2nccs2)cc1)c1nn(-c2ccc(F)cc2)ccc1=O	20µM*	-37.1%	u	89.1µM*	-8.9%	35.5µM*	x	x	x	67*	42.6*
COC(=O)c1ccccc1NC(=O)c1ccc2nccnc2c1	31.6µM*	-8.0%	3.16µM*	u	51.9%	u	35.5*	-27.1	39.0	x	u
CC(=O)Nc1cccc(NC(=O)COC(=O)CO/N=C(\C)c2ccc3c(c2)OCO3)c1	-16.1%	21.8%	-15.5%	-15.8%	-4.9%	96.4%	x	x	x	x	x
CC(=O)Nc1nnc(SCc2cc(=O)c(OC(=O)c3ccccc3)co2)s1	-8.3%	-8.2%	18.0%	-18.8%	14.1%	-14.4%	x	x	x	x	x
CNC(=O)COC(=O)c1cc(-c2ccco2)nc2ccccc12	11.2µM*	u	3.55µM*	25.1µM*	u	u	28.2*	-38.3	u	21.2*	19*	POLB valid=99.9*
CCCSc1nnc(NC(=O)c2sc3nc(-c4cccs4)ccc3c2N)s1	79.4µM*	2.6%	17.8µM*	-16.8%	-7.8%	u	12.6*	-6.5	4.4	u	60.1*	Pol kappa inh-2=18.9*
CC1=NN(c2ccc(C)c(C)c2)C(=O)/C1=C\C=C\c1ccc([N+](=O)[O-])o1	39.8µM*	u	7.08µM*	50.1µM*	3.3%	11.2µM*	31.6*	-19.2	17.4	42.3*	53.6*	POLB valid=98.6*
Cc1[nH]n(C(N)=S)c(=O)c1N=Nc1cccc([N+](=O)[O-])c1C	-10.4%	32.2%	-9.5%	-4.1%	16.3%	-4.9%	x	x	x	x	x
CC1CCC2(CC1)NC(=O)N(CC(=O)Nc1sc3c(c1C(N)=O)CCC3)C2=O (stereo unspecified)	17.8µM*	u	5.01µM*	u	u	11.2µM*	20*	-10.6	u	37.7*	19*	POLB valid=99.7*
CC(C)C[C@H](NC(=O)Nc1ccc(S(N)(=O)=O)cc1)C(=O)O	-0.1%	-0.9%	54.7%	-9.5%	4.3%	-22.7%	x	x	x	x	x
Cc1ccc(N2C(=O)C(Cl)=C(N3CCOCC3)C2=O)c(C)c1	-0.7%	-10.6%	49.1%	4.3%	-2.2%	-20.3%	x	x	x	x	x
CC(=O)N1CCN(c2ccc(NS(=O)(=O)c3ccc4c(c3)CC(=O)N4)cc2)CC1	x	x	x	x	x	x	x	x	x	x	u
Cc1ccc(S(=O)(=O)Cc2ccc(C(=O)N3CCc4ccccc4C3)o2)cc1	20µM*	u	15.8µM*	56.2µM*	-19.9%	u	35.5*	-10.1	3.5	42.3*	47.8*
O=C(CSc1ccccn1)Nc1ccc2c(c1)C(=O)c1ccccc1C2=O	u	u	8.91µM*	-23.9%	0.3%	2.8%	11.2*	-25.6	23.7	53.2*	60.1*	Pol kappa inh-2=59.7*
COc1ccc(-c2nnc(Nc3ccc(S(=O)(=O)Nc4nccs4)cc3)c3ccccc23)cc1	31.6µM*	u	1.78µM*	50.1µM*	-3.9%	20µM*	7.94*	-20.5	26.3	u	42.6*	Pol kappa inh-2=33.6*
CCOC(=O)c1ccc(N2C(=O)c3n[nH]c(-c4cccs4)c3C2c2cccc(OC)c2)cc1 (stereo unspecified)	-23.6%	x	-0.4%	-3.2%	-6.1%	-15.4%	x	x	x	x	x
Cc1cccc(NC(=O)CN2C(=O)N/C(=C\c3ccc(-c4cccc(C(=O)O)c4)o3)C2=O)c1	u	u	u	u	-10.9%	u	x	x	x	67*	26.9*
CCOC(=O)C(CC)n1nc(C)c2c(C)n(-c3ccc(C)cc3)nc2c1=O (stereo unspecified)	x	x	-6.5%	-9.4%	5.2%	8.4%	x	x	x	x	x
COc1ccc(CN2C(=O)C(CC(=O)NCc3ccco3)CC(C(=O)N3CCOCC3)=C2C)cc1 (stereo unspecified)	-16.8%	x	x	x	-5.6%	x	x	x	x	x	x
O=C(COc1ccc2ccccc2c1)Nc1ccccc1C(=O)O	-11.5%	38.0%	84.5%	-10.6%	5.0%	-23.2%	x	x	x	x	x
CN(C)c1ccc(/C=C/c2ccnc3c2ccc2ccccc23)cc1	x	x	x	-6.5%	x	30.9%	x	x	x	x	x
Cc1ccc2oc(=S)n(C)c2c1	-2.8%	4.9%	10.0%	-11.5%	6.4%	2.1%	x	x	x	x	x
Cc1ccc(NC(=O)c2c3c(nc4ccccc24)CCC3)cc1S(=O)(=O)N(C)C	u	u	10µM*	79.4µM*	-2.6%	22.4µM*	35.5*	-15.7	45.4	x	u	POLB valid=89.0*
Cc1ccc(/C=C/C(=O)N2CCc3ccccc32)o1	8.91µM*	u	12.6µM*	u	-13.5%	35.5µM*	17.8*	-3.2	19.9	67*	67.5*
CCC1(C)NC(=O)N(/N=C/c2ccc(C)s2)C1=O (stereo unspecified)	-19.0%	-1.2%	1.9%	-2.5%[60.1 µM]	-2.7%	16.7%	x	x	x	x	x
CCN(CC)c1ccc(NC(=O)CCS(=O)(=O)c2ccc(Br)cc2)c(C)c1	14.1µM*	21.0%	7.08µM*	u	u	39.8µM*	10*	-23.9	u	47.4*	16.9*	TbPGK inh=10.3µM*;Pol kappa inh-2=7.52*
